RecA splice inh: Mtb RecA intein splicing inhibition. actives 0.75% (n = 290,000). inhibition, % (no concentration beside the values). cell-free RecA intein splicing, fluorescence; in the data active means inhibition above about 30%; inconclusive means no clear call, values can overlap the other calls
Mtb FBA inh: Mtb fructose-bisphosphate aldolase inhibition; purified M. tuberculosis FBA, fluorescence read-out; inhibition, % at 1 µM; actives 2.3% (n = 360,000); in the data active means inhibition above about 27%
Target sequence (P9WQA3 whole entry, looked up): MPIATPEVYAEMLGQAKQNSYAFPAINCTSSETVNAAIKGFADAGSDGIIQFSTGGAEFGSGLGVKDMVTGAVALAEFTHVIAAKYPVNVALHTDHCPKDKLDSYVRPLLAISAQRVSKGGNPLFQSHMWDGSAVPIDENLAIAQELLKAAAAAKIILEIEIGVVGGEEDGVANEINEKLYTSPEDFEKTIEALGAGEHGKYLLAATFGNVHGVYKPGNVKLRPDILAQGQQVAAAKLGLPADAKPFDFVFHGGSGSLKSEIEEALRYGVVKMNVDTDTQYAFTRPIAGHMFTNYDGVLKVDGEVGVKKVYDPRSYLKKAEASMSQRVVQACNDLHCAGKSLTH
Mtb bLac sens: beta-lactam sensitization of Mtb H37Rv; M. tuberculosis H37Rv growth with meropenem, percent inhibition; inhibition, % at 25 µM; actives 0.27% (n = 330,000); AID 434955; call rule not given here;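 further: growth measured after seven days incubation then overnight dye step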
GDH-TPI counter: inhibits GDH-TPI coupling enzymes, artifact for Mtb FBA screen. inhibition, % at 4.8 µM. actives 1.2% (n = 360,000). GDH-TPI coupled enzyme counterscreen, NADH absorbance. AID 588335
CCHFV vOTU inh: blocks the CCHF virus ovarian tumor domain protease | CCHFV vOTU protease, Pep-AMC fluorescence | inhibition, % at 11.5 µM | actives 0.55% (n = 370,000) | AID 651958
Large screens that a line does not name were inactive. This is a sample that favours compounds with a hit; in the whole collection about 4.2% have one here. Unless noted, no stated cut-off is given here; in the data, active means inhibition above about 30%; inactive means the rest.

COCCn1c(-c2cccs2)nc2nc3ccccc3nc21	Mtb FBA inh active
COC(=O)Cc1c(C)c2ccc(O)c(CN3CCCC(C)C3)c2oc1=O (configuration not stated)	none (no result: Mtb FBA inh)
N#Cc1c(SCc2ccc(Cl)cc2)sc(C(=O)c2ccccc2)c1N	none
CCN(CC)S(=O)(=O)c1ccc(/C(O)=C(\C#N)c2nc3ccccc3n2C)cc1	GDH-TPI counter 39
NC(=O)N=Nc1c(O)[nH]c2ccc([N+](=O)[O-])cc12	GDH-TPI counter 31.1
O=c1cc(CN2CCN(S(=O)(=O)c3cccc(Cl)c3)CC2)c2ccc(O)cc2o1	Mtb FBA inh 118 (no result: RecA splice inh)
Cc1oc2c(c1C(=O)c1ccccc1)C(=O)C(=O)c1ccccc1-2	none
Cc1c(C(=O)N/N=C/c2ccc(O)c(Br)c2)sc(N)c1C#N	none (no result: RecA splice inh)
COCc1cn(-c2cccc(-c3noc4c3C(=O)N(CC(=O)N3CCOCC3)CC4)c2)nn1	none (no result: RecA splice inh, Mtb FBA inh, Mtb bLac sens, GDH-TPI counter)
CC1(C)CC(=O)C(C=Nc2ccc3c(c2)OCO3)=C(O)C1	GDH-TPI counter 54.2
C=CCn1c(=O)c2c(nc(-c3ccc(S(=O)(=O)O)cc3)n2C)n(C)c1=O	Mtb FBA inh active
Cc1c(C(=O)/C=C/N(C)C)nnn1-c1ccc(F)c(Cl)c1	GDH-TPI counter 34.7
COc1cccc(/C=N/Nc2cc(Cl)nc(C)n2)c1O	none
COCCNc1nc2cc(-c3ccc(F)cc3)sc2c(=O)n1C	none (no result: RecA splice inh, Mtb bLac sens)
CS(=O)(=O)Nc1ccc(C2=NN(C(=O)C3CCCCC3)C(c3cccs3)C2)cc1 (configuration not stated)	Mtb FBA inh active
S=C(Nc1cccc(Br)c1)OC1CCC12CCC(c1ccccc1)CC2 (configuration not stated)	none (no result: RecA splice inh, Mtb FBA inh, Mtb bLac sens, GDH-TPI counter)
COc1ccc(C(=O)NCCc2ccccc2)cc1OC	none
Cc1cc(NS(=O)(=O)c2ccc(NC(=O)CSc3nnc(-c4cnccn4)n3-c3ccccc3)cc2)nc(C)n1	none (no result: RecA splice inh, Mtb FBA inh, Mtb bLac sens, GDH-TPI counter)
Clc1ccc([C@H]2OC[C@@]3(CNCc4ccccn4)CS[C@H](c4ccc(Cl)cc4)N23)cc1	none (no result: RecA splice inh, Mtb FBA inh, Mtb bLac sens, GDH-TPI counter)
CN1CCN(Cc2cc(=O)oc3cc4c(cc23)CCC4)CC1	Mtb bLac sens inconclusive
COc1ccc2c(c1)c(C(=O)N/N=C/c1ccc(OC)c(OC)c1)c(C)n2C	none
CN(C)c1ccc(NC2=C([N+](=O)[O-])CS(=O)(=O)C2)cc1	GDH-TPI counter 34
CCOC(=O)[C@@]12CCCC3=C1N(CCC3)C(=O)[C@H]2CC(=O)NCc1cccc2ccccc12	none (no result: RecA splice inh, Mtb FBA inh, Mtb bLac sens, GDH-TPI counter)
CC1(C)SC(=S)N(/N=C/c2ccccc2)C1N(O)C(=O)Nc1ccc([N+](=O)[O-])cc1 (configuration not stated)	GDH-TPI counter 42.1
COc1ccc(C=CC(=O)c2ccc(OC)c(OC)c2)cc1O	GDH-TPI counter 40 (no result: RecA splice inh, Mtb bLac sens)
COC(=O)[C@]12C[C@H](CC(=O)N3CCSCC3)C(=O)N(Cc3ccccc3)C1=C[C@H](C(C)(C)C)O[C@@H]2C	none (no result: RecA splice inh, Mtb FBA inh, Mtb bLac sens, GDH-TPI counter)
O=C(NC1CC1)c1cccc(-c2cncc3nccn23)c1	Mtb FBA inh 185 (no result: RecA splice inh, Mtb bLac sens)
Nc1nc2c(ncn2[C@@H]2O[C@H](C(=O)NCCCN3CCCC3=O)[C@@H](O)[C@H]2O)c(=O)[nH]1	none (no result: RecA splice inh, Mtb FBA inh, Mtb bLac sens, GDH-TPI counter)
Cc1cccc(/C=N/NC(=O)c2cc3c(s2)-c2ccccc2CC3)c1	GDH-TPI counter 33.6
Cc1cccc2[nH]c(-c3ccc(NC(=O)c4ccco4)cc3)nc12	GDH-TPI counter 58.3
Cc1ccc(C)c(S(=O)(=O)Nc2ccccc2C(=O)Nc2cc(C)on2)c1	Mtb FBA inh 135
COc1ccccc1C(=O)N=Nc1c(O)[nH]c2ccc([N+](=O)[O-])cc12	none (no result: RecA splice inh, Mtb bLac sens)
COc1ccc(-c2cc3nc(-c4ccccc4)cc(N4CCN(C(=O)c5ccsc5)CC4)n3n2)cc1	none (no result: RecA splice inh, Mtb bLac sens)
Cc1nc(C)c(C(=O)N/N=C/c2c[nH]c3ccccc23)s1	none (no result: CCHFV vOTU inh)
CCc1c(C)c2ccc(O)c(CN3CCCC3)c2oc1=O	GDH-TPI counter 34 (no result: Mtb FBA inh)
O=C(CN1C(=O)/C(=C2/SC(=S)N(CCS(=O)(=O)O)C2=O)c2ccccc21)Nc1cccc(C(F)(F)F)c1	none (no result: RecA splice inh)
COC(=O)c1ccc(C(=O)OC)c(NC(=S)N2CCCC2)c1	none
COc1ccc(-c2cc3c(c4c2ccn4C)C2CCC3O2)cc1OC (configuration not stated)	none (no result: RecA splice inh, Mtb bLac sens, GDH-TPI counter)
COc1ccc(/C=C(/NC(=O)c2cccs2)C(=O)NC(C)(C)C)cc1OC	none (no result: RecA splice inh)
Cc1oc2c(CN3CCCC(C)C3)c(O)ccc2c(=O)c1-c1ccccc1 (configuration not stated)	Mtb FBA inh 135.8, Mtb bLac sens inconclusive
COc1cc(/C=C2\S/C(=N/S(=O)(=O)Cc3ccccc3)NC2=O)c([N+](=O)[O-])cc1OC	GDH-TPI counter 33
CCCCCCCCN1C(=O)[C@@H](CC(=O)NCC2CCCCC2)C[C@@]2(C(=O)OC)C1=C[C@H](C(C)C)O[C@@H]2C1CC1	none (no result: RecA splice inh, Mtb FBA inh, Mtb bLac sens, GDH-TPI counter)
Cn1c(NC(=O)c2ccco2)c(-c2ccc(Cl)cc2)c(=O)c2ccccc21	none (no result: RecA splice inh)
CCOCCCn1c(=NC(=O)c2cccs2)c(C#N)cc2c(=O)n3ccccc3nc21	Mtb FBA inh active
CN(C)c1ccc(C=NNc2nc3c([nH]2)c(=O)n(C)c(=O)n3C)cc1	GDH-TPI counter 47 (no result: RecA splice inh, Mtb bLac sens)
COC(=O)[C@]12C[C@H](CC(=O)NCc3ccc(OC)c(OC)c3)C(=O)N(CCc3ccc(OC)c(OC)c3)C1=C[C@H](C(C)(C)C)O[C@@H]2C	none (no result: RecA splice inh, Mtb FBA inh, Mtb bLac sens, GDH-TPI counter)
CCn1c(NCCCO)nc2c(c1=O)C(C)(CC)Cc1ccccc1-2 (configuration not stated)	Mtb FBA inh 154.6
COC(=O)[C@]12C[C@H](CC(=O)N3CCC(c4ccccc4)CC3)C(=O)N(CCC3=CCCCC3)C1=C[C@H](C(C)C)O[C@@H]2C1CC1	none (no result: RecA splice inh, Mtb FBA inh, Mtb bLac sens, GDH-TPI counter)
CN1CCSc2ccc(C(=O)NCc3ccccc3F)cc21	Mtb FBA inh 137
CCCOc1cccc(-c2nnc(NC(=O)c3ccco3)s2)c1	GDH-TPI counter 49
CCCCCCCCCCCCCCCC[n+]1ccc(C(N)=O)cc1	none (no result: RecA splice inh)
CCn1c(=O)c2cc(C(=O)N(C)c3cc(C)ccc3OC)sc2c2ccccc21	GDH-TPI counter 32.5
N#C/C(=C\c1c(Cl)cccc1Cl)c1nc2ccccc2[nH]1	none
CCOc1cc(/C=C2/SC(=O)N(CC(=O)N3CCc4ccccc4C3)C2=O)ccc1OCC(=O)O	GDH-TPI counter 33.8
CCn1c2ccccc2c2cc(/C=N/NC(=O)c3cccc(C)c3)ccc21	Mtb bLac sens inconclusive
COc1ccc(C2Nc3ccccc3C(=O)N2O)cc1OC (configuration not stated)	none
COc1ccc(/C=C(\NC(=O)c2cccs2)C(=O)NN)cc1OC	GDH-TPI counter 38.2
COc1ccc2[nH]c(=O)c(CN(C3CCCCC3)C(c3nnnn3Cc3ccco3)C(C)C)cc2c1 (configuration not stated)	RecA splice inh 33 (no result: CCHFV vOTU inh)
COc1ccc(-n2nc3cc(C)c(NC(=O)C(C)C)cc3n2)cc1	none (no result: Mtb FBA inh, Mtb bLac sens, GDH-TPI counter, CCHFV vOTU inh)
Cn1cc([N+](=O)[O-])c(C(=O)NCc2cc3cc(Cl)ccc3[nH]2)n1	none
CCOC(=O)/C(C#N)=C/Nc1ccccc1OC	GDH-TPI counter 44
Cc1ccc(OCC(=O)Oc2cccc(C)c2C)cc1	none
COc1ccc2cc(C(=O)C3CCCN(C4CCOCC4)C3)ccc2c1 (configuration not stated)	Mtb FBA inh 148.2
